We go through 14 compounds from PubChem BioAssay (NCI).

“And” between values parts separate entries of the source, which are not always exact repeats. Equal entries are not always repeated. Compounds without any hit were thinned out: in the full panel of roughly 83,000, 20% have a hit.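 The test compound was applied at a single concentration to cells in 96-well plates for 48 hours, and percent growth was recorded.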 Values without a mark were called inactive. The source made the active and inactive calls. How the source made its calls: active means growth percent below 10; inactive means the rest.

The subject of this assay is NCI/ADR-RES ovarian. Nature of the assay: NCI-60 one-dose screen, 48 h (100 = growth as untreated, 0 = no growth, -100 = all killed). Particulars: 10 µM unless noted.
As to `CC1(C)C=Cc2c(ccc3c2[N+]([O-])=C2C3=C[C@@]34NC(=O)[C@]5(CCCN5C3=O)C[C@@H]4C2(C)C)O1`, the growth is 54.6%.

As for `O=C(O)C1C(C(=O)O)C2(Cl)C(Cl)=C(Cl)C1(Cl)C2(Cl)Cl` (centres undefined), the growth is 111% and 106%.

For the compound `CNC(=O)O/N=C(\SC)C(=O)N(C)C`, the growth was 96.4%.

For the compound `C[C@]12CCc3sc(Nc4ccc(F)cc4F)nc3C1=CC[C@@H]1[C@@H]2CC[C@]2(C)C(=O)CC[C@@H]12`, the growth is 67.6%.

Turning to `N#CC(C#N)=C(C#N)C#N`, the growth was 110%.

As for `N#CCC(=O)c1ccccc1`, the growth was 104%.

On to `O=C(O)c1ccc(=O)[nH]c1`, for which the growth was 88.9% and 102%.

`CC[C@H](C)[C@H](NC(=O)CN(C)C)C(=O)N(C)[C@H](C[C@@H](OC(C)=O)c1nc(C(=O)NC23C4C5C2C2C3C4C52C(=O)OC)cs1)C(C)C` (some centres undefined): the growth is 63.7%.

In the case of `CNC(=O)Oc1ccc(Cl)cc1SSc1cc(Cl)ccc1OC(=O)NC`, the growth was 81.2%.

As for `CC(=O)OC1CC2(O)C(CCC3(C)C(c4ccc(=O)oc4)CCC32O)C2(C)CCC(OC3OC(CO)C(O)C(O)C3O)C=C12` (centres undefined), the growth was -61.6% (active).

Regarding `Oc1ccc(O)c(Cl)c1`, the growth is 102% and 97.3%.

As for `CC(=O)Nc1nc2c(s1)C1=CC[C@H]3[C@@H]4CC[C@H](OC(C)=O)[C@@]4(C)CC[C@@H]3[C@@]1(C)CC2`, the growth was 43.4%.

For the compound `O=C(O)C(F)F`, the growth is 113%.

With `CC[C@H](C)[C@H](NC(=O)C12CC(NC)(C1)C2)C(=O)N(C)[C@H](C[C@@H](OC(C)=O)c1nc(C(=O)N[C@@H](Cc2ccccc2)C[C@H](C)C(=O)OC)cs1)C(C)C`, the growth is 68.9%.
